CYP2C19 activ: human CYP2C19 activators, primary screen, biochemical, luminescence | Cytochrome P450 2C19 (Homo sapiens), P33261 | 96,000 tested, under 10 active | recombinant CYP2C19, luciferin-H EGE luminescence; hits give high values; 0 = fully inhibited enzyme, 1 = untreated enzyme | activation factor at 5 µM;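 active means activation factor of at least 2 at 5 µM in the primary screen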;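 further: 0 = wells with 2.5 mM tranylcypromine and 1 = vehicle-only wells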
Target sequence (P33261 whole entry, looked up): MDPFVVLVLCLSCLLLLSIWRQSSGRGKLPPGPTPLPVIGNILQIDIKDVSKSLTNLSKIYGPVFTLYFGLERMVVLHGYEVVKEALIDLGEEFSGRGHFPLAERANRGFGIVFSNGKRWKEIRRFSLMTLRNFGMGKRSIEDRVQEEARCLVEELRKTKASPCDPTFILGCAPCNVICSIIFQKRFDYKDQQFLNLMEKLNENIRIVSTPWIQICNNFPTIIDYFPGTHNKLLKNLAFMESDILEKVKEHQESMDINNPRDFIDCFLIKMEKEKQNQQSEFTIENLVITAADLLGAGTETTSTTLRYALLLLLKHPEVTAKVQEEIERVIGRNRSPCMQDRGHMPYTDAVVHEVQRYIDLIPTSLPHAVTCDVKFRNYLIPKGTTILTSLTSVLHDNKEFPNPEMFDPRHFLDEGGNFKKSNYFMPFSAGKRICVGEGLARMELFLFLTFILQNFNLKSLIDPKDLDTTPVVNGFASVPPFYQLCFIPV
CYP2C9 act: human CYP2C9 activators, primary screen, biochemical, luminescence; recombinant CYP2C9, luciferin-H conversion; hits give high values; factor 1 = untreated enzyme, 0 = blocked; Cytochrome P450 2C9 (Homo sapiens), P11712; 96,000 tested, 1.4% active; activation factor at 5 µM;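 active means activation factor of 2 or more for CYP2C9 at a 5 µM dose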;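 further: 0 = sulfaphenazole-blocked wells and 1 = vehicle-only wells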
E-sel TNF inh: E-selectin induction blockers in HUVEC – imaging, immunofluorescence, high content, primary screen; 120,000 tested, 0.71% active; HUVEC TNFa-induced E-selectin immunofluorescence; inhibition, % at 2 µM;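 active means inhibition above the batch mean plus 3 SD, and confirmed as a hit on visual image review, cut at about 43% in these data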;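 further: 0% = TNF-stimulated DMSO wells and 100% = unstimulated control wells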
CYP2C19 inhib: blockers of cytochrome P450 2C19 activity – biochemical, luminescence, ADME assay, primary screen. CYP2C19 Supersomes, luciferin-H EGE luminescence, 30 min. 96,000 tested, 21% active. inhibition, % at 5 µM. P33261. AID 778, 2007;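 active means CYP2C19 inhibition above a set limit at 5 µM in the primary screen, cut at about 50% in these data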;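 further: plate controls were negative control wells for no effect and 2.5 mM tranylcypromine positive control for full effect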
cytoskel mod: modifiers of F-actin cytoskeleton organization, primary screen, imaging, HUVEC, phalloidin staining, high-content imaging; 91,000 tested, 0.18% active; inhibition, % at 2 µM; HUVEC TNFa F-actin phalloidin imaging;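 active means inhibition above the batch mean plus 3 SD and confirmed as a hit by visual image inspection, cut at about 30% in these data, passing the limit was not always enough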
CYP2C9 inhib: blockers of cytochrome P450 2C9 activity – biochemical, luminescence, ADME assay, primary screen; P11712; CYP2C9 Supersomes, luciferin-H conversion; inhibition, % at 5 µM; 96,000 tested, 20% active; AID 777, 2007;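 active means blocking of liver enzyme CYP2C9 beyond about 50% at 5 µM, limit read from the data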
The depositor's hits bear a star; · = not tested or not shown. Compounds with a hit are over-represented: about 22% of the library has one in this group of screens.

SMILES | CYP2C19 activ | CYP2C9 act | E-sel TNF inh | CYP2C19 inhib | cytoskel mod | CYP2C9 inhib
O=C(NCCc1ccccc1F)C1CCCN1S(=O)(=O)c1ccccc1 (configuration not stated) | 0.2 | 0.7 | -6 | 79* | 29 | 26
CC1CCCCC12NC(=O)N(CC(=O)Nc1sc3c(c1C(N)=O)CCC3)C2=O (configuration not stated) | 0.8 | 0.3 | · | 23 | -4 | 70*
O=C(c1cccs1)N1CCN=C1SCc1ccccc1 | 0.7 | 0.8 | 44* | 32 | -16 | 18
CCOc1cc(NS(=O)(=O)c2ccc(OC)cc2)c(OCC)cc1NC(=O)c1ccco1 | · | · | 9 | · | -2 | ·
CCCCn1c(SCC(=O)N2CCOCC2)nnc1-c1cccs1 | 0.9 | 0.4 | 7 | 13 | 18 | 62*
CCOC(=O)C(CSCC(=O)c1ccc(Br)cc1)NC(=O)OC(C)(C)C (configuration not stated) | 0.1 | 0.2 | -1 | 93* | 2 | 82*
O=C1NC(Nc2nccs2)(C(F)(F)F)C(=O)N1CCc1ccccc1 (configuration not stated) | 0.1 | 0.1 | 1 | 89* | 41 | 85*
COc1ccc(S(=O)(=O)Cc2ccc(C(=O)N3CCN(C(=O)c4ccco4)CC3)o2)cc1 | 0.8 | 0.2 | -11 | 18 | 2 | 80*
CCCCCCn1c(=O)[nH]c2nc3cc(N)ccc3nc2c1=O | · | · | -9 | · | · | ·
O=C(Nc1nc(-c2cc(Cl)sc2Cl)cs1)c1ccc(Br)s1 | 1 | 1 | -14 | -4 | 2 | -2
CC(OC(=O)c1cccs1)C(=O)NCc1cccs1 (configuration not stated) | 0 | 0.4 | -30 | 95* | 1 | 62*
Cn1[nH]c(=O)c2ccccc2c1=O | 1.2 | 1.1 | -41 | -20 | · | -12
COCc1cc(C)nc(N2CCCCC2)c1C#N | · | · | 10 | · | -10 | ·
O=C1C(=O)N(c2cccc(Cl)c2)C(c2ccccc2[N+](=O)[O-])/C1=C(\O)c1ccccc1 (configuration not stated) | 0.9 | 0.1 | -77 | 10 | -9 | 86*
OCc1nc2ccccc2n1CC(O)Cn1ccc2ccccc21 (configuration not stated) | 0.1 | 0.2 | -22 | 90* | -1 | 84*
CCOc1ccc(C2=Nn3c(nnc3-c3ccccn3)SC2)cc1 | 0.8 | 0.9 | 16 | 23 | -2 | 5
COc1ccc(-c2noc(C3CCCN(S(=O)(=O)c4cccc(Cl)c4)C3)n2)cc1OC (configuration not stated) | 0.1 | 0.1 | · | 94* | 14 | 87*
Clc1ccc(-c2nnc(SCc3nc(-c4ccccc4)no3)o2)cc1 | 0.9 | 0.3 | · | 10 | 16 | 71*
COC(=O)c1nn(-c2ccccc2)c(Sc2ccc(Br)cc2)c1/C=N/O | 0.6 | 0.3 | 42 | 39 | -1 | 73*
Clc1ccc(Cl)c(-c2nn3c(COc4ccccc4)nnc3s2)c1 | 0.7 | 0.5 | -10 | 29 | -1 | 50*
CCn1c(-c2csc(-c3ccccc3)n2)n[nH]c1=S | 1 | 0.9 | · | -1 | -17 | 6
CN(C(=O)c1ccco1)c1nc2c(s1)CCCC2 | 0.6 | 0.4 | -6 | 45 | · | 62*
CCOc1cc(/C=C2/C(=N)N3C=CSC3=NC2=O)ccc1OCCCOc1ccccc1C | 0.6 | 0.3 | 13 | 36 | -13 | 74*
CN1CCN(Cc2c(C#N)c3ccccc3n2C)CC1 | 0.5 | 1.9 | -87 | 48 | · | -85
CCNC(=O)NC(=O)C(C)Oc1ccc(C(=O)OC)cc1 (configuration not stated) | 0.8 | 0.9 | -3 | 16 | -7 | 11
SMILES | CYP2C19 activ | CYP2C9 act | E-sel TNF inh | CYP2C19 inhib | cytoskel mod | CYP2C9 inhib
Cc1cccc(C)c1NC(=O)CCN1C(=O)C2C3CCC(C3)C2C1=O (configuration not stated) | 0.9 | 0.9 | 35 | 7 | -7 | 12
C=CCn1c(SCC(=O)N2CCN(c3ccc(F)cc3)CC2)nnc1-c1cccs1 | 0.3 | 0.7 | -5 | 65* | -5 | 30
Cc1cccc(OCC(=O)NCC(=O)n2nc(C)cc2C)c1 | 0.4 | 2.1* | · | 61* | 7 | -114
CS(=O)(=O)N1Cc2ccccc2CC1C(=O)Nc1ccccc1C(N)=O (configuration not stated) | 0.9 | 0.9 | -2 | 5 | -11 | 9
Cc1occc1-c1nnc(SCC(=O)c2ccc(F)cc2)o1 | 0.2 | 0.7 | -8 | 84* | -26 | 32
CC(C)(C)c1ccc(C(=O)NNC(=O)Cc2cccc3ccccc23)cc1 | 0.8 | 0.4 | 2 | 17 | 16 | 58*
CCCN1CCC(N2CCCC(C(=O)O)C2)CC1 (configuration not stated) | · | · | 14 | · | · | ·
CCCCC(SCC(=O)Nc1ccccc1)C(=O)O (configuration not stated) | 0.8 | 0.3 | -21 | 16 | 12 | 70*
O=C(CSc1nc2cc([N+](=O)[O-])ccc2n1-c1ccccc1)NCc1ccc2c(c1)OCO2 | · | · | -10 | · | · | ·
CCOc1ccc2nc3sc(C(=O)N4CCOCC4)c(N)c3cc2c1 | · | · | -6 | · | · | ·
Fc1ccc(CSc2nnc(-c3cnccn3)n2Cc2ccco2)cc1 | 0.3 | 0.2 | -8 | 70* | -14 | 77*
CCOC(=O)C1CCN(C(=O)c2cccc(NC(=O)C(CC)CC)c2)CC1 | 0.5 | 0.6 | 3 | 50 | -4 | 41
CS(=O)(=O)N(CC(=O)N1CCN(Cc2ccccc2)CC1)Cc1ccccc1 | 0.7 | 0.8 | -19 | 25 | -10 | 22
COc1ccc(C2=NC(c3ccccc3)CO2)cc1 (configuration not stated) | · | · | -18 | · | · | ·
COc1ccccc1N1C(=O)C2ON(c3ccccc3)C(c3ccc(N(C)C)cc3)C2C1=O (configuration not stated) | · | · | 37 | · | · | ·
CC(C)CNC(=O)c1ccc(COc2ccc(Cl)cc2Cl)o1 | 0.6 | 0.2 | 1 | 40 | 10 | 76*
O=C(NCCO)/C(=C/c1cccc([N+](=O)[O-])c1)NC(=O)c1ccco1 | · | · | -21 | · | · | ·
Nc1nnc(Cc2ccccc2)s1 | 1.1 | 1.2 | 22 | -6 | 11 | -22
COc1ccc(CNCCSc2nnnn2C)cc1OC | 0.9 | 1.3 | 27 | 12 | 5 | -26
COCCCNC(=O)C1CCN(c2ncccn2)CC1 | 0.8 | 1 | 8 | 20 | -16 | 1
O=C1CC(c2ccccc2)CN1C(=O)c1ccccc1 (configuration not stated) | 0.5 | 1.1 | -18 | 52* | -10 | -10
O=C(Cn1ncc2c3ccccc3n(Cc3ccccc3)c2c1=O)N1CCN(c2ncccn2)CC1 | 0 | 0.2 | 3 | 98* | 10 | 77*
COc1ccc(S(=O)(=O)N2CCc3ccccc32)cc1C(=O)OCc1nnc(-c2ccccc2)o1 | 0.1 | 0 | · | 88* | 14 | 99*

Compound activity from PubChem.
